Source: PubChem BioAssay
Sampled rows, rich in hits. Any-hit rate of the full collection: about 10%.
KinaseGlo FLuc = Kinase-Glo luciferase inhibition (counter-screen); Q27757; Kinase-Glo luciferase, ATP luminescence, 8 min; Potency, µM (highest dose often 38.3 µM), usual class: inhibitors; 0.28% of 200,000 active; active = well fitted inhibition curve with a large enough effect; inconclusive = small, poorly fitted or top-dose-only effect; note: nearly all actives have a fitted effect of over 60% in size
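Kinase-Glo luciferase light output from ATP and luciferin was measured with 10 uM ATP, within the enzyme's linear range. Buffer: 50 mM imidazole pH 7.2, 50 mM KCl, 7 mM MgCl2, 0.01% Tween 20, 0.05% BSA; luminescence read after 8 min at ambient temperature.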
ALDH1A1 inh = ALDH1A1 (human) enzyme inhibition | Purified ALDH1A1, NADH fluorescence, propionaldehyde substrate | P00352 | 7.3% of 220,000 active | AID 1030 | Potency, µM (top dose mostly 75.3 µM), most hits filed as inhibitors
LMNA splice mod = LMNA splicing modulation | HeLa LMNA splicing GFP/RFP minigene ratio, 48 h | Potency, µM (top dose mostly 46.1 µM), hits mostly inhibitors | 0.01% of 200,000 active; active = well fitted inhibition curve with a large enough effect in the signal ratio, with a control signal flat, not every such curve was filed as active; inconclusive = small, poorly fitted or top-dose-only effect, or effect the other way, or a change in a side signal; the % refers to the signal ratio
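S3 HeLa cells stably expressing lamin A-EGFP splicing minigene plus DsRed2, 600 cells/well, 48 h compound exposure at 37C. Laser-scanning cytometry; analysed as GFP (500-530 nm)/RFP (575-640 nm) total intensity ratio; 0.5% DMSO vehicle.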
HPGD block = HPGD (human) dehydrogenase inhibition; Potency, µM, actives largely listed as inhibitors; 4.3% of 150,000 active; purified HPGD, NADH fluorescence kinetic, PGE2 substrate
Target sequence (P15428 whole entry, looked up): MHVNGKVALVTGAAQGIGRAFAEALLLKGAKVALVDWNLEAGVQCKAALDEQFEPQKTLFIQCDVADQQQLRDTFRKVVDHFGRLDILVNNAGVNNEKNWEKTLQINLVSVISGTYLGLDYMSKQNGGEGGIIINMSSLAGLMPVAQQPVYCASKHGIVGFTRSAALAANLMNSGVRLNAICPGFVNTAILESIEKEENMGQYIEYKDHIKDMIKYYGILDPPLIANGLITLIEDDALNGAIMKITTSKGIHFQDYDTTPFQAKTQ
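20 nM HPGD preincubated 15 min at room temperature with compound in 50 mM Tris-HCl pH 8, 0.01% Tween 20. Started with 1 mM NAD+ and 30 uM prostaglandin E2; NADH fluorescence (360/450 nm) read 5 times over 30-s intervals, last minus first.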
PNC inhibitor = perinucleolar compartment assembly inhibition. PC3M PTB-GFP, PNC prevalence imaging, 16 h; stronger effect = lower value. activity change (PNC), negative = inhibition, % at 10 µM. 3.1% of 140,000 active. AID 2417;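 active = readout at or below -70, meaning at least 70% loss of cells showing the perinucleolar compartment, a nuclear body marking cancer cells; inconclusive = readout between -30 and a set limit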
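Compounds are pinned in duplicate onto adhered PC3M cells stably expressing GFP-tagged PTB and incubated 16 h at 37 C. Cells are then fixed, nuclei stained with Hoechst, and PNC-positive cells counted.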
A number is an active result; [ ] = dose if it differs, or a comment. Unless noted, calls come from the whole dose curve; as a rule, active = well fitted inhibition curve with a large enough effect (not every such curve was filed as active); inconclusive = small, poorly fitted or top-dose-only effect, or another doubt; inactive = no such curve, though single readings can be large or run the other way.

Screening Cc1ccc(-c2nn(C)c(=O)c3ccccc23)cc1S(=O)(=O)NCCN1CCOCC1 returned KinaseGlo FLuc inactive, ALDH1A1 inh inactive, LMNA splice mod inactive, HPGD block inconclusive and PNC inhibitor inconclusive.
CC(C)OCC1CC(CC(=O)NC(=S)Nc2cccc([N+](=O)[O-])c2)C(=O)O1 (centres undefined) was read as KinaseGlo FLuc inactive, ALDH1A1 inh inactive, LMNA splice mod inconclusive, HPGD block inactive and PNC inhibitor -100.
Screening CN(C)S(=O)(=O)c1ccc2[nH]cc(/C=C/c3nc4ccccc4c(=O)n3-c3ccccc3)c2c1 returned KinaseGlo FLuc inactive, ALDH1A1 inh inconclusive, LMNA splice mod inconclusive, HPGD block inactive and PNC inhibitor -80.
`C=CCNC(=S)N1CCN(Cc2ccccc2)CC1` gave KinaseGlo FLuc inactive, ALDH1A1 inh 14µM and LMNA splice mod inactive.
Screening C(=N\N1CCN(Cc2ccccc2)CC1)/c1cccnc1 returned KinaseGlo FLuc inactive, ALDH1A1 inh inactive, LMNA splice mod inactive, HPGD block inactive and PNC inhibitor -116.
Cc1cc(Nc2cc(F)ccc2C)n2ncnc2n1 was read as KinaseGlo FLuc inactive, ALDH1A1 inh inactive, LMNA splice mod inactive, HPGD block inactive and PNC inhibitor inactive.
`O=C(Nc1ccc2c(c1)OCO2)c1ccc(N2CCCC2)c([N+](=O)[O-])c1` gave KinaseGlo FLuc inactive, ALDH1A1 inh 16µM, LMNA splice mod inconclusive, HPGD block inactive and PNC inhibitor inactive.
`Cc1ccccc1NC(=S)NCc1ccc2[nH]c3c(c2c1)CCCC3` gave KinaseGlo FLuc inactive, ALDH1A1 inh inconclusive, LMNA splice mod inconclusive, HPGD block 20µM and PNC inhibitor inactive.
Screening CC(Oc1ccccc1)C(=O)Nc1ccccc1O (centres undefined) returned KinaseGlo FLuc inactive, ALDH1A1 inh inactive, LMNA splice mod inactive, HPGD block 7.1µM and PNC inhibitor inactive.
`COc1ccc(NC2=C(C(C)=O)C(c3ccc(OC)cc3)C(C(C)=O)C(C)(O)C2)cc1` (centres undefined) gave KinaseGlo FLuc inactive, ALDH1A1 inh inactive and LMNA splice mod inactive.
For Cc1oc2ncn(CC(C)C)c(=O)c2c1C(=O)N(Cc1ccccc1)C(C)C the results were LMNA splice mod inactive.
`CCOCCn1ccc2c(OCC(=O)NCc3ccc(F)cc3)cccc2c1=O` gave LMNA splice mod inactive.
For O=C(CNc1cc(S(=O)(=O)N2CCOCC2)ccc1N1CCCC1)N1CCc2ccccc21 the results were KinaseGlo FLuc inactive and ALDH1A1 inh 25µM.
Screening COC(=O)c1sccc1NC(=S)N1CCN(c2ccccc2)CC1 returned KinaseGlo FLuc inactive, ALDH1A1 inh inactive, LMNA splice mod inconclusive, HPGD block inactive and PNC inhibitor inactive.
Screening Cc1nn(-c2ccccn2)c2c1C(=O)C(Br)CC2 (centres undefined) returned KinaseGlo FLuc inactive, ALDH1A1 inh 11.2µM and LMNA splice mod inconclusive.
Screening COCCn1c(=O)c(-c2ccc(Cl)cc2)nc2cnc(Oc3cccc(Cl)c3)nc21 returned ALDH1A1 inh inconclusive and LMNA splice mod inactive.
`Cc1ccc(SCc2[nH]nc3c2C2(C(=O)Nc4ccc(F)cc42)C(C#N)=C(N)O3)cc1` (centres undefined) gave KinaseGlo FLuc inactive, ALDH1A1 inh 2.2µM, LMNA splice mod inconclusive, HPGD block inactive and PNC inhibitor inconclusive.
Cn1cc(/C=N/n2cnc3sc4c(c3c2=O)CCCC4)c2ccccc21 was read as KinaseGlo FLuc inactive, ALDH1A1 inh inconclusive, LMNA splice mod inactive, HPGD block inconclusive and PNC inhibitor inactive.
For COc1ccc(S(=O)(=O)N(CC(=O)Nc2ccc3c(c2)OCO3)c2ccccc2OC)cc1 the results were KinaseGlo FLuc inactive, ALDH1A1 inh inconclusive, LMNA splice mod inconclusive, HPGD block 16µM and PNC inhibitor inactive.
Cc1cc(C)c2c(=O)n(CC(=O)N3CCC(Cc4ccccc4)CC3)sc2n1 was read as KinaseGlo FLuc inactive, ALDH1A1 inh 7.08µM, LMNA splice mod inactive, HPGD block 4.47µM and PNC inhibitor inactive.
For COCCn1c(C)cc(O)c(C(c2ccccc2)N2CCN(c3ccccc3)CC2)c1=O (centres undefined) the results were LMNA splice mod inactive.
Screening CCCCc1ccc(CC(=O)O)cc1 returned KinaseGlo FLuc inactive, ALDH1A1 inh 14µM, LMNA splice mod inactive, HPGD block 32µM and PNC inhibitor inconclusive.
`CCCCCOc1ccc(N2C(=O)CC(N(O)c3ccccc3)C2=O)cc1` (centres undefined) gave KinaseGlo FLuc inactive, ALDH1A1 inh inconclusive, LMNA splice mod inactive, HPGD block inactive and PNC inhibitor inactive.
CN(C)S(=O)(=O)Nc1ccc(NS(=O)(=O)N(C)C)c(S(=O)(=O)c2ccccc2)c1 was read as KinaseGlo FLuc inactive, ALDH1A1 inh inactive, LMNA splice mod inactive, HPGD block inactive and PNC inhibitor inactive.
CC1CCN(C(=O)c2ccc(NS(C)(=O)=O)cc2)CC1 was read as KinaseGlo FLuc inactive, ALDH1A1 inh inconclusive, LMNA splice mod inactive, HPGD block 10µM and PNC inhibitor inactive.
Screening Cc1noc(C)c1C(=O)NNc1ccc(C(C)C)cc1 returned ALDH1A1 inh 11.2µM.
COC1=CC(=O)OC12CCCCC2 was read as KinaseGlo FLuc inactive, ALDH1A1 inh inactive, LMNA splice mod inactive, HPGD block inactive and PNC inhibitor inactive.
For COc1ccc(NC(=O)CC2Nc3cc(C)c(C)cc3NC2=O)c([N+](=O)[O-])c1 (centres undefined) the results were KinaseGlo FLuc inactive and ALDH1A1 inh inactive.
`COc1cccc2c3c(c(=O)[nH]c12)CCC(C)(C)O3` gave KinaseGlo FLuc inactive, ALDH1A1 inh inactive, LMNA splice mod inactive, HPGD block 16µM and PNC inhibitor inactive.
COc1ccc(Cl)cc1NC(=O)C(OC)c1ccccc1 (centres undefined) was read as KinaseGlo FLuc inactive and ALDH1A1 inh 1.6µM.
For Cc1ccc(OCC(=O)Nc2ccccc2Sc2ccccc2)c([N+](=O)[O-])n1 the results were KinaseGlo FLuc inactive, ALDH1A1 inh inactive, LMNA splice mod inconclusive, HPGD block inactive and PNC inhibitor -107.4.
For CS(=O)(=O)Nc1ccc(C(=O)N2CCc3ccccc3C2)cc1 the results were KinaseGlo FLuc inactive, ALDH1A1 inh inactive and LMNA splice mod inconclusive.
Screening Cc1[nH]c(N)nc(=S)c1CCC(=O)O returned KinaseGlo FLuc inactive[7.66 µM], ALDH1A1 inh inactive[13.5 µM] and HPGD block inactive.
`CCOC(=O)c1ccc(NC(=O)c2cnn(-c3ccc(C)cc3C)c2C2CCN(C(=O)OC(C)(C)C)CC2)cc1` gave LMNA splice mod inactive.
For C=CCOC(=O)N[C@@H](CC(C)C)/C(C(=O)OC)=C(\C)NCc1ccccc1 the results were KinaseGlo FLuc inactive, ALDH1A1 inh inactive and HPGD block inactive.
